Measured values taken from PubChem BioAssay (NCI).
About 83,000 compounds went through this panel and 20% of them were active in at least one assay; those are over-represented in the sample as a whole.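 In brief: 96-well plates, 48 h treatment, single concentration, percent growth endpoint.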 The source made the active and inactive calls. Rule for the calls: active = growth percent below 10; inactive = the rest.

Legend:
Test in all cases: NCI-60 one-dose screen, 48 h (100 = growth as untreated, 0 = no growth, -100 = all killed)
Details in all cases: 10 µM unless noted
T-47D breast = test system: T-47D breast
BT-549 breast = test system: BT-549 breast
MDA-MB-435 melanoma = test system: MDA-MB-435 melanoma
SW-620 colon = test system: SW-620 colon
MCF7 breast = test system: MCF7 breast
HCT-116 colon = test system: HCT-116 colon
HCC-2998 colon = test system: HCC-2998 colon
KM12 colon = test system: KM12 colon

Measured: growth

COc1cccc(-c2nn(-c3ccccc3)cc2-c2ccnc(-c3cccnc3)c2)c1
inactive: T-47D breast 76.9% | BT-549 breast 98.5% | MDA-MB-435 melanoma 97.7% | SW-620 colon 109% | MCF7 breast 87.1% | HCT-116 colon 85.7% | HCC-2998 colon 96.4%

CC(C)n1nc(-c2ccc3oc(N)nc3c2)c2c(N)ncnc21
active: T-47D breast -36% | BT-549 breast -23.9% | MDA-MB-435 melanoma -13.5% | SW-620 colon 6.36% | MCF7 breast -4.22% | HCT-116 colon 7.89% | HCC-2998 colon 9.05%

C=C(CNCCO)[C@@H]1CC[C@]2(CO)CC[C@]3(C)[C@H](CC[C@@H]4[C@@]5(C)CCC(NCCO)C(C)(C)[C@@H]5CC[C@]43C)[C@@H]12 (stereo not given in full)
inactive: T-47D breast 84.4% | BT-549 breast 78.9% | MDA-MB-435 melanoma 70.2% | SW-620 colon 73.8% | MCF7 breast 47.4% | HCT-116 colon 44.3% | HCC-2998 colon 71.7% | KM12 colon 63.4%

CC(C)(C)[C@H](OCc1cn([C@H]2C[C@@H](O)[C@@H](CO)O2)c(=O)[nH]c1=O)c1ccc(C#Cc2ccccc2)cc1[N+](=O)[O-]
inactive: T-47D breast 53.6% | BT-549 breast 27.6% | MDA-MB-435 melanoma 92.6% | SW-620 colon 101% | HCT-116 colon 32.3% | HCC-2998 colon 87.1%
active: MCF7 breast 3.01%

O=C1/C(=C/c2ccc(Br)cc2)COc2ccc(O)cc21
inactive: T-47D breast 80.6% | BT-549 breast 79.2% | MDA-MB-435 melanoma 75.6% | HCT-116 colon 16.9% | HCC-2998 colon 89.8%
active: SW-620 colon 1.35% | MCF7 breast 9.07%

C=C(c1ccc(C(=O)O)c(F)c1)c1cc2c(cc1C)C(C)(C)C=CC2(C)C
inactive: T-47D breast 58.9% | BT-549 breast 87.4% | MDA-MB-435 melanoma 95.3% | SW-620 colon 110% | MCF7 breast 52.5% | HCT-116 colon 85.4% | HCC-2998 colon 112%

C=C(CNCCc1ccc(O)cc1)[C@@H]1CC[C@]2(CO)CC[C@]3(C)[C@H](CC[C@@H]4[C@@]5(C)CCC(N)C(C)(C)[C@@H]5CC[C@]43C)[C@@H]12 (stereo not given in full)
active: T-47D breast -65.7% | MDA-MB-435 melanoma -90.5% | SW-620 colon -81.6% | MCF7 breast -72.3% | HCT-116 colon -65.9% | HCC-2998 colon -89.5%
inactive: BT-549 breast 59.7%

CCCCCN(CCCCC)CC(O)c1c(Cl)ccc2ccccc12 (stereo not given)
inactive: T-47D breast 69% | BT-549 breast 105% | MDA-MB-435 melanoma 84.2% | SW-620 colon 46.1% | MCF7 breast 72.2% | HCT-116 colon 37.2% | HCC-2998 colon 70.8%

COc1cc(-c2ccc(-c3ccc(C(=N)N)s3)s2)cc(OC)c1OC
inactive: T-47D breast 39.3% | BT-549 breast 61.7% | HCC-2998 colon 49.7%
active: MDA-MB-435 melanoma -34.8% | SW-620 colon -15.5% | MCF7 breast -6.02% | HCT-116 colon -21.5%

O=C(Nc1ccc2[nH]ncc2c1)c1csc(Nc2ccccc2)n1
inactive: T-47D breast 37.1% | BT-549 breast 62% | SW-620 colon 21% | MCF7 breast 14.1% | HCT-116 colon 35.3% | HCC-2998 colon 62.5%
active: MDA-MB-435 melanoma -11.9%

COc1ccc(Nc2nc(Nc3cc(C)[nH]n3)c3cc(OC)c(OC)cc3n2)cc1
active: T-47D breast -52.1% [20 µM] | BT-549 breast -87.5% [20 µM] | MDA-MB-435 melanoma -97.5% [20 µM] | SW-620 colon -74.4% [20 µM] | MCF7 breast -71.4% [20 µM] | HCT-116 colon -54.4% [20 µM] | HCC-2998 colon -73.3% [20 µM] | KM12 colon -74% [20 µM]

CCOC(=O)/C(=C\c1ccccc1Cl)P(=O)(OCC)OCC
inactive: T-47D breast 39.5% | BT-549 breast 57.6% | MDA-MB-435 melanoma 45.1% | SW-620 colon 46.6% | MCF7 breast 17.8% | HCT-116 colon 44.2% | HCC-2998 colon 94.5% | KM12 colon 52.9%

Cc1ccc(C2=Nc3c(N)nc(N)nc3NC(c3cccc(Nc4ccnc5cc(C(F)(F)F)ccc45)c3)C2)cc1 (stereo not given)
inactive: T-47D breast 46.9% | BT-549 breast 94% | SW-620 colon 19.1% | HCC-2998 colon 35%
active: MDA-MB-435 melanoma -40.1% | MCF7 breast 6.88% | HCT-116 colon 1.85%

COc1cc(CNC(=O)CCCC/C=C/C(C)C)ccc1OCc1cn(-c2ccc(C(F)(F)F)cc2)nn1
active: HCT-116 colon 2.97%
inactive: T-47D breast 70.2% | BT-549 breast 84.5% | MDA-MB-435 melanoma 107% | SW-620 colon 41.3% | MCF7 breast 75.2% | HCC-2998 colon 94.8%

COC(=O)CNC(=O)c1ccc(NC(=O)c2[nH]c(C)c(Cl)c2Cl)c(O[C@H]2CCNC2)c1
inactive: T-47D breast 101% | BT-549 breast 102% | MDA-MB-435 melanoma 105% | SW-620 colon 103% | MCF7 breast 105% | HCT-116 colon 96.1% | HCC-2998 colon 115%

Nc1nc(=O)n([C@H]2CC=C(CO)O2)cc1F
inactive: T-47D breast 98.6% | BT-549 breast 114% | MDA-MB-435 melanoma 97.8% | SW-620 colon 90.5% | MCF7 breast 95.8% | HCT-116 colon 108% | HCC-2998 colon 104% | KM12 colon 103%

CC(=O)O[C@H]1CC[C@@]2(C)C(=CC[C@@H]3[C@@H]2CC[C@]2(C)C(Cl)=C(c4nc5ccc(Cl)cn5c4NC(C)(C)C)C[C@@H]32)C1
inactive: T-47D breast 94.4% | BT-549 breast 105% | MDA-MB-435 melanoma 93.8% | SW-620 colon 98.3% | MCF7 breast 91.9% | HCT-116 colon 86.6% | HCC-2998 colon 112%

COc1ccc(-c2cc(-c3ccc(Nc4nc(Nc5ccc(Cl)cc5)nc(Nc5ccc(Cl)cc5)n4)cc3)no2)cc1
inactive: T-47D breast 70.7% | BT-549 breast 89.8% | MDA-MB-435 melanoma 71.3% | SW-620 colon 88.7% | MCF7 breast 60.6% | HCT-116 colon 53.3% | HCC-2998 colon 11.4%

CCn1c2ccccc2c2cc(C(O)c3cccc4ncccc34)ccc21 (stereo not given)
active: BT-549 breast -8.94% | MDA-MB-435 melanoma 0.201% | HCT-116 colon 0.739% | HCC-2998 colon -32.5%
inactive: T-47D breast 59% | SW-620 colon 26.8% | MCF7 breast 15.5%

CCOC(=O)c1c(N)sc2cc(O)ccc12
inactive: T-47D breast 85.7% | BT-549 breast 93.3% | MDA-MB-435 melanoma 107% | SW-620 colon 117% | MCF7 breast 104% | HCT-116 colon 98.5% | HCC-2998 colon 111%

CCN(CC)CCCNc1cc(OC)cc2cccnc12
inactive: T-47D breast 93.3% | BT-549 breast 112% | MDA-MB-435 melanoma 115% | SW-620 colon 101% | MCF7 breast 64% | HCT-116 colon 100% | HCC-2998 colon 111% | KM12 colon 96.9%

[2H]C([2H])([2H])Oc1ccc(/C=C/C(=O)/C=C(/C=C/c2ccc(OC([2H])([2H])[2H])c(OC([2H])([2H])[2H])c2OC([2H])([2H])[2H])OB(F)F)c(OC([2H])([2H])[2H])c1OC([2H])([2H])[2H]
active: HCT-116 colon 6.6%
inactive: T-47D breast 51.7% | BT-549 breast 78.6% | MDA-MB-435 melanoma 26.7% | SW-620 colon 18.4% | MCF7 breast 28.2% | HCC-2998 colon 120%

CCN1C(=O)N(CC)C2C1NC(=S)N2/N=C/C=C/c1cccs1 (stereo not given)
active: MDA-MB-435 melanoma -26.9%
inactive: T-47D breast 66.4% | BT-549 breast 24.1% | SW-620 colon 25.5% | MCF7 breast 18.3% | HCT-116 colon 15.1% | HCC-2998 colon 16.4%

O=C1c2c(c3c4cc(F)ccc4oc3c3[nH]c4ccccc4c23)C(=O)N1O
active: T-47D breast 5.76%
inactive: BT-549 breast 44.8% | MDA-MB-435 melanoma 48.9% | SW-620 colon 31.6% | MCF7 breast 17.3% | HCT-116 colon 23.4% | HCC-2998 colon 70.3% | KM12 colon 39.5%

C=C1C(=O)O[C@H]2[C@H]1CC/C(CNC(=O)/C=C/c1cc(OC)c(OC)c(OC)c1)=C\CC[C@@]1(C)O[C@@H]21
inactive: KM12 colon 38.8%
active: T-47D breast -65% | BT-549 breast -17.8% | MDA-MB-435 melanoma -60.3% | SW-620 colon -21.6% | MCF7 breast -8.09% | HCT-116 colon -65.6% | HCC-2998 colon -79%

C1=C2CCCC3=Cc4ccccc4OC23Oc2ccccc21
inactive: T-47D breast 31.9% | BT-549 breast 26.4% | SW-620 colon 18.1% | MCF7 breast 13.5% | HCT-116 colon 24% | HCC-2998 colon 58.4%
active: MDA-MB-435 melanoma -41.6%

CCOC(=O)CC1CSC(N/N=C/c2ccc(O)cc2)=N1 (stereo not given)
inactive: T-47D breast 93.2% | BT-549 breast 100% | MDA-MB-435 melanoma 103% | SW-620 colon 98.1% | MCF7 breast 91% | HCT-116 colon 81.1% | HCC-2998 colon 97.4%

N#C/C(=C\c1cccc2cnccc12)N1N=NC2C=CC=CC21 (stereo not given)
active: MDA-MB-435 melanoma 9.28%
inactive: T-47D breast 23.8% | BT-549 breast 41.6% | SW-620 colon 13.1% | MCF7 breast 13.6% | HCT-116 colon 14.2% | HCC-2998 colon 91.7% | KM12 colon 43.5%

O=[N+]([O-])c1ccc(N/N=C\c2cc(Cl)ccc2O)nc1
inactive: T-47D breast 25.4% | BT-549 breast 42.4% | MDA-MB-435 melanoma 48.7% | SW-620 colon 32.4% | MCF7 breast 16% | HCT-116 colon 16.7% | HCC-2998 colon 42% | KM12 colon 29%

COc1cccc2cc(N(C)c3nc(C)nc4c3CCC4)ccc12
active: BT-549 breast 1.76% | MDA-MB-435 melanoma -3.22% | HCT-116 colon -14.2%
inactive: T-47D breast 50.7% | SW-620 colon 19.7% | MCF7 breast 15.1% | HCC-2998 colon 17.5%

CCOC(=O)c1cnc2sc(-c3ccc(OC)cc3)nc2c1Cl
inactive: T-47D breast 97.2% | BT-549 breast 107% | MDA-MB-435 melanoma 87.7% | SW-620 colon 114% | MCF7 breast 88% | HCT-116 colon 87.8% | HCC-2998 colon 114%

O=C(OCc1ccc2c(Br)cc(Br)c(O)c2n1)N1CCN(C(=O)c2cc3ccccc3[nH]2)CC1
inactive: T-47D breast 27.9% | BT-549 breast 56% | MDA-MB-435 melanoma 43.9% | SW-620 colon 25.3% | MCF7 breast 29.5% | HCT-116 colon 22.4% | HCC-2998 colon 53.1%

Cc1ccc(OCCOCCOCCOCCOc2ccc(C)n(O)c2=S)c(=S)n1O
active: T-47D breast 8.09% | HCC-2998 colon 5.72%
inactive: BT-549 breast 14.1% | MDA-MB-435 melanoma 29.4% | SW-620 colon 25.7% | MCF7 breast 10.1% | HCT-116 colon 14.3%
